Measured values taken from PubChem BioAssay.
Results filed as inconclusive are left out. Activity calls are given as the source filed them.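 How the source made its calls, unless noted: active means binding below the plate cutoff, the plate median minus 3 SD, with a reading above zero; inconclusive means below the plate cutoff but reading exactly zero; inactive means the rest.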

How the values were obtained:
[1] = yeast TOR pathway RPL19A-GFP modulators, primary screen, cell-based, S. cerevisiae, multiplex flow cytometry (AID 1862; in the data active means percent of DMSO control GFP below about 86%;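 further: lower values mimic rapamycin by blocking the RPL19A rise seen in DMSO cells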); conditions: S. cerevisiae RPL19A-GFP strain, flow cytometry fluorescence, 3 h; at 10 µM; stronger effect = lower value
[2] = modulators of MEP2-GFP levels in yeast, primary screen, S. cerevisiae, multiplex flow cytometry (AID 1867;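 active means GFP response, as percent of the DMSO control, above the screen-wide mean plus 3 SD, about 139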;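 further: median GFP channel fluorescence of barcode-gated MEP2-GFP cells measured by flow cytometry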); conditions: S. cerevisiae MEP2-GFP strain, 3 h, at 10 µM, stronger effect = higher value, 100% means same as DMSO wells
[3] = modulators of CIT2-GFP expression in yeast, primary screen, S. cerevisiae, GFP fusion, multiplex flow cytometry (AID 1870;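 active means percent response above a set limit, the screen-wide mean plus 3 SD, cut at about 130% in these data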;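 further: barcoded CIT2-GFP strain pooled with four other GFP strains with rapamycin as positive control; median GFP fluorescence per well over plate mean of DMSO wells so 100% = DMSO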); conditions: 3 h, at 10 µM, stronger effect = higher value
[4] = modulators of LAP4-GFP expression in yeast, primary screen, S. cerevisiae, multiplex flow cytometry (AID 1873;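 active means GFP signal, as percent of the solvent control, above the screen mean plus 3 SD, about 149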); conditions: 3 h, at 10 µM, stronger effect = higher value
[5] = modulators of AGP1-GFP expression in yeast TOR pathway, primary screen, cell-based, multiplex flow cytometry, S. cerevisiae (AID 1887;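 active means GFP signal above the screen-wide mean plus 3 SD, that is over about 124.5% of the solvent control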;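 further: AGP1-GFP fusion strain of S. cerevisiae within a five-strain barcoded multiplex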); conditions: 3 h, at 10 µM, stronger effect = higher value
[6] = inhibitors of CD8+ T cell-vesicle binding, pilot screen, LFA-1/ICAM-1 modulator project, MLPCN validation set, flow cytometry (AID 2523;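 active means response below a set limit, under 55% cells CD8-positive and vesicle-bound, and CD8 cells' 90th-percentile brightness under 279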;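 on vesicle binding response: mean PE anti-B7-1 fluorescence of CD8+ cells relative to row control; 100% = QL9-loaded vesicles with DMSO vehicle in the same plate row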); conditions: 2C mouse CD8+ T cells, at 7 µM, stronger effect = lower value; double positive events: measured here: CD8+/vesicle+ event percentage
[7] = molecular target: Integrin beta-1 (Homo sapiens) + Integrin alpha-4 (Homo sapiens) (UniProt P13612+P05556); experiment: inhibition of HUTS-21 binding to VLA-4, pilot screen, VLA-4 allosteric modulator project, U937 cells, HUTS-21 mAb, flow cytometry, validation set (AID 2674;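 active means inhibition above 50%, about 3 SD of the validation set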;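 further: antibody binding induced by the VLA-4 ligand LDV present at three times its Kd; 0% = LDV ligand with antibody and no compound and 100% = antibody without LDV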); conditions: HUTS-21 LIBS mAb binding, at 6.7 µM, stronger effect = higher value, binding induced by LDV ligand
[8] = superoxide lowering in aged yeast cells, pilot screen, validation compound set (AID 2706;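 active means superoxide response below 65% of plate, a cut near 3 SD across the whole screen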;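 further: yeast exposed to compound for one week at 30 degrees C before staining; 100% = mean of all compound wells on the same plate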); conditions: S. cerevisiae aging, superoxide DHE fluorescence; at 10 µM, stronger effect = lower value
[9] = molecular target: Beta-adrenergic receptor kinase 1 (Homo sapiens) (UniProt P25098); experiment: GRK2 binders displacing RNA aptamer, biochemical, validation, human GRK2, bead flow cytometry (AID 488806;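 active means aptamer binding inhibition above 30%, about 3 SD of noise from non-fluorescent compounds; inactive means inhibition at or below 30%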); conditions: bead-bound GRK2, FAM-aptamer displacement, at 10 µM, stronger effect = higher value
[10] = molecular target: AP-2 complex subunit beta (Homo sapiens) (UniProt P63010); experiment: inhibitors of arrestin peptide binding to AP2, pilot screen, biochemical, validation set, GST-AP2 beads, flow cytometry (AID 504541;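 active means inhibition above 54%, about 3 SD of non-fluorescent compounds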;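 further: AP2 carries R879A mutation and is captured from E. coli lysate; bead-bound FITC arrestin peptide fluorescence measuring arrestin peptide binding to AP2; 0% = DMSO wells and 100% = excess unlabeled arrestin peptide control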); conditions: FITC arrestin peptide, at 10 µM, stronger effect = higher value, AP2 beta2 appendage fragment, R879A mutant
[11] = yeast V-ATPase proton transport modulators, S. cerevisiae, pHLuorin, HTS validation (AID 504600; in the data active means response above about 15%;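 further: plate controls were DMSO for no effect and reference compound for full effect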); conditions: S. cerevisiae pHLuorin cytosolic pH, at 10 µM, stronger effect = higher value
[12] = tested on: anti-desmoglein-3 scFv antibody binding to human DSG3; experiment: inhibitors of anti-DSG3 scFv binding to DSG3, pilot screen, biochemical, validation compound set, bead-based, flow cytometry (AID 588368); conditions: Protein G beads, DSG3-Fc, scFv-GFP binding, at 10 µM, stronger effect = lower value;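 further: signal is the median channel fluorescence of bead-bound GFP antibody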
[13] = inhibitors of fungal efflux pumps CDR1, CDR2, MDR1, pilot screen, validation compound set, multiplex, phenotypic (AID 588506;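 active means efflux inhibition above 0.42, the validation set average plus 4 SD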;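 further: Nile Red retained in cells so higher fluorescence means more efflux inhibition; 0 = negative control wells and 1 = enniatin B 25 µM full block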); conditions: S. cerevisiae pump-expressing triplex, Nile Red efflux flow cytometry; at 10 µM; stronger effect = higher value; the pumps come from Candida albicans
[14] = molecular target: ATP-binding cassette sub-family B member 6 (Homo sapiens) (UniProt Q9NP58); experiment: ABCB6 transporter inhibitors, pilot screen, K562-ABCB6 cells, flow cytometry, validation set (AID 588550;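 active means inhibition above the screen-wide mean plus 3 SD, about 51%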;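 further: 0% = DMSO wells and 100% = benzethonium chloride 70 µM positive control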); conditions: K562-ABCB6 porphyrin accumulation, 1 h, at 10 µM, stronger effect = higher value
[15] = promoters of myeloid differentiation in arrested cells, primary screen, cell-based, GFP/MAC1 double positive, flow cytometry, validation set (AID 588685;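 active means differentiation response of at least 50%, scaled between solvent and reference control, from cells with both markers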;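 further: compound exposure lasts four days before antibody staining and flow analysis; 0% = DMSO wells and 100% = 5 µM fulvestrant positive control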); conditions: ER-HoxA9 marrow cells, stronger effect = higher value, normalized: vehicle 0, fulvestrant 100

Chain of AP-2 complex subunit beta (Homo sapiens) (P63010 whole entry, looked up, the tested form may be a part, one chain of several): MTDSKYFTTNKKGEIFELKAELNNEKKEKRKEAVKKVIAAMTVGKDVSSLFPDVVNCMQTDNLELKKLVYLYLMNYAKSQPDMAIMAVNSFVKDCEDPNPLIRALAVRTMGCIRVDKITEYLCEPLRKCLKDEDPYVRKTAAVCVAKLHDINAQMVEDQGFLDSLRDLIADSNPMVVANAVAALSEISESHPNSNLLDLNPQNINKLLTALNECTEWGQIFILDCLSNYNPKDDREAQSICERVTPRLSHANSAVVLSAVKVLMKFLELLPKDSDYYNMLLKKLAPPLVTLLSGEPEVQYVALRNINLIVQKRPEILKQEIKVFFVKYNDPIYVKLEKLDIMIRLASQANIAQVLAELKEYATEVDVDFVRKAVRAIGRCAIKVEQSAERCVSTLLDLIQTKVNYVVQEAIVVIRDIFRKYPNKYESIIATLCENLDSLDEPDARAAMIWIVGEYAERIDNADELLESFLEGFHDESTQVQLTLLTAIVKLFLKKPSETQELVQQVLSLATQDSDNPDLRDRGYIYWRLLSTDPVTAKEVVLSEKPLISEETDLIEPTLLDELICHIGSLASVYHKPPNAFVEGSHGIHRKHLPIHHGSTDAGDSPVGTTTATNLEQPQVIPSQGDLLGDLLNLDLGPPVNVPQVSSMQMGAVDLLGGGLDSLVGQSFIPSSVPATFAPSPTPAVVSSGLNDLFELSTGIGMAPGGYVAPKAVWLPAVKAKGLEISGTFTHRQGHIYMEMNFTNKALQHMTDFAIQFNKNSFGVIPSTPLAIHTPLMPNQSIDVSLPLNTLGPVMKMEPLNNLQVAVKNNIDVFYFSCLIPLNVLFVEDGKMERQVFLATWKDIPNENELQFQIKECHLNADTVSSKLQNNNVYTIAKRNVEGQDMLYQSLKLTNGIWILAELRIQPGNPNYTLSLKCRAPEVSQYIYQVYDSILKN
Chain of Integrin beta-1 (Homo sapiens) + Integrin alpha-4 (Homo sapiens) (P05556 whole entry, looked up): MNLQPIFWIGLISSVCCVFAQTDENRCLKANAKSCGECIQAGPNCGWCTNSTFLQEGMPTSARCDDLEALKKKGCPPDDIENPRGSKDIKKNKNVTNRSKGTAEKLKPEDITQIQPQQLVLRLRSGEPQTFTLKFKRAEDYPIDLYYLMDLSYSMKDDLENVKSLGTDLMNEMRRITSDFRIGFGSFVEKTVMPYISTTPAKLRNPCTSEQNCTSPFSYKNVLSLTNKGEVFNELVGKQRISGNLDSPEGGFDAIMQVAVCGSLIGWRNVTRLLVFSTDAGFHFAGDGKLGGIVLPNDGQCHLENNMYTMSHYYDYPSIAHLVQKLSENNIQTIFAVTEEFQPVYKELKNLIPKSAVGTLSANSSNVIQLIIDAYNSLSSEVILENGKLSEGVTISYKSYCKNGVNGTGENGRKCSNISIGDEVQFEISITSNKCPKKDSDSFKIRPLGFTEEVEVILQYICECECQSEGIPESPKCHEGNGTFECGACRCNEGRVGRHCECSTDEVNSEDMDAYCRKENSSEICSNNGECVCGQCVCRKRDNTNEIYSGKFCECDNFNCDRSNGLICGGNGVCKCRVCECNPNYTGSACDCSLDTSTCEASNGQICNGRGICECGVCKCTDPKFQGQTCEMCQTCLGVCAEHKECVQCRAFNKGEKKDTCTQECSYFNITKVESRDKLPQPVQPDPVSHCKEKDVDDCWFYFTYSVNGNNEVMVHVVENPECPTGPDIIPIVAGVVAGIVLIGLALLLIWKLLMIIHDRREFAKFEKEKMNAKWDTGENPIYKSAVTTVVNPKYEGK
Chain of Integrin beta-1 (Homo sapiens) + Integrin alpha-4 (Homo sapiens) (P13612 whole entry, looked up): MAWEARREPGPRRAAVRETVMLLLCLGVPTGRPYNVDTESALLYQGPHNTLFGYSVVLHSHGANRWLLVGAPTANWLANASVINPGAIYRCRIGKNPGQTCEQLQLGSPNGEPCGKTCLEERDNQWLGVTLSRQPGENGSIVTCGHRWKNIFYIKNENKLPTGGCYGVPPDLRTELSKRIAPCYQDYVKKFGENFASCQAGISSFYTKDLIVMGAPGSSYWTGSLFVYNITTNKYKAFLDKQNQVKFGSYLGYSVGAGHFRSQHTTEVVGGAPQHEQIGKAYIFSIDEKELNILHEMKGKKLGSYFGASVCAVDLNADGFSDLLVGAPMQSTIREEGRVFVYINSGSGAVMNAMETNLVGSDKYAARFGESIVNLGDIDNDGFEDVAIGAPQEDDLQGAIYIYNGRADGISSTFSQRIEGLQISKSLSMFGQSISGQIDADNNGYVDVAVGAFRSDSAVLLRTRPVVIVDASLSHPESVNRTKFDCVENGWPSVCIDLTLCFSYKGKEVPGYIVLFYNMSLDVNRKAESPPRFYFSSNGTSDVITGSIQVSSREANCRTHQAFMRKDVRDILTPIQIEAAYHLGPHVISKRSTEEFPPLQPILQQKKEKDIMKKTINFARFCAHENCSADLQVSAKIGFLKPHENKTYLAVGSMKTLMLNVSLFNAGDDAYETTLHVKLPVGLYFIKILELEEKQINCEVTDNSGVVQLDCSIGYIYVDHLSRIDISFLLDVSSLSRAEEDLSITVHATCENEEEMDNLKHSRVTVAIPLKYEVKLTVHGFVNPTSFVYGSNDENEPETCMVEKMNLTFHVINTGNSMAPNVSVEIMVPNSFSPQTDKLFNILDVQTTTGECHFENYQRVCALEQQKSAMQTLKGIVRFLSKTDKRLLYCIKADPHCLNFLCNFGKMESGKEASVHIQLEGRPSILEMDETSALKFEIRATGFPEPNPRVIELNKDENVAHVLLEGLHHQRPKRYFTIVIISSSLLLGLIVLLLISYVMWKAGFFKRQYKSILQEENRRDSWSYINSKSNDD
Chain of ATP-binding cassette sub-family B member 6 (Homo sapiens) (Q9NP58 whole entry, looked up): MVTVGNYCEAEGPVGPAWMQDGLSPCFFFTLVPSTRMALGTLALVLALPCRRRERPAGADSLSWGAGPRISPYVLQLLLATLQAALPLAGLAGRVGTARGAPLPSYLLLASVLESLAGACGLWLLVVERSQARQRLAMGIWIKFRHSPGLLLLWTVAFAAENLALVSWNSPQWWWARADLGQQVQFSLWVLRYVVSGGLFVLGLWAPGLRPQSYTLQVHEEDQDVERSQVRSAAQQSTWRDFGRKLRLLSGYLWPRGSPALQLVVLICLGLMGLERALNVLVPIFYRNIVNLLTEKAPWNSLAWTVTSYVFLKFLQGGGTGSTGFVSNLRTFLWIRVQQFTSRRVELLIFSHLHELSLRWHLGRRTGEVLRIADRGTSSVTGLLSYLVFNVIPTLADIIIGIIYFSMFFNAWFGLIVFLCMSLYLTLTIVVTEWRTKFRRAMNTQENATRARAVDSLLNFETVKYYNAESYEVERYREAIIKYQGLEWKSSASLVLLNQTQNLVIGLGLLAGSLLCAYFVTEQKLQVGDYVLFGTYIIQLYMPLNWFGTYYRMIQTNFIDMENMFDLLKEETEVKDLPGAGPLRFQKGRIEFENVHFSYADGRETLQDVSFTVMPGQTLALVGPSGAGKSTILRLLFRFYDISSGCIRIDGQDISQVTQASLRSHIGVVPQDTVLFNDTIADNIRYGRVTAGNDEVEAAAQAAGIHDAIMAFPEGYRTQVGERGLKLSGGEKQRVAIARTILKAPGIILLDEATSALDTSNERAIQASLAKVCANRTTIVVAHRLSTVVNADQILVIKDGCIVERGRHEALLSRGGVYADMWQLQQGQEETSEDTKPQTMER
Chain of Beta-adrenergic receptor kinase 1 (Homo sapiens) (P25098 whole entry, looked up): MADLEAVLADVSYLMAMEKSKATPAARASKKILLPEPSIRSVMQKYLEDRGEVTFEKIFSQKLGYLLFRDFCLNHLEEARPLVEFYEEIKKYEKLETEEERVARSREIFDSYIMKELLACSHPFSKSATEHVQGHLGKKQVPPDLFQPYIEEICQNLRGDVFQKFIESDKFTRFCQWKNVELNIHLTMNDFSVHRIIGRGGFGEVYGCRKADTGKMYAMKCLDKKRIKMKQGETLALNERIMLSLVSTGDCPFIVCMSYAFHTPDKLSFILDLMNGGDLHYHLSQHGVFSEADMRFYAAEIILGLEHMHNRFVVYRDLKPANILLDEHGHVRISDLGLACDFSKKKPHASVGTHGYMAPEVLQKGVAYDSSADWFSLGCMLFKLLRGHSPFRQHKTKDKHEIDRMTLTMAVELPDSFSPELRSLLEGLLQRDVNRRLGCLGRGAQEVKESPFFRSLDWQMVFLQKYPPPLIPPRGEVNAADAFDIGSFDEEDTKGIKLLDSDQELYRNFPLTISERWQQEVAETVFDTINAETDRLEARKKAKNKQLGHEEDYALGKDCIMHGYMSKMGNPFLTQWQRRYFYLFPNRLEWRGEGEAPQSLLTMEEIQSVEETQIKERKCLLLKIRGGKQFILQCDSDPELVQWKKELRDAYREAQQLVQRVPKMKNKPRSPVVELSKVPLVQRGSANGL

SMILES | percent of DMSO control GFP [1] | GFP response vs DMSO [2] | percent response of DMSO control [3] | GFP response vs DMSO [4] | GFP response, % of DMSO [5] | double positive events [6] [%] | vesicle binding response [6] | inhibition [7] | superoxide response (% of plate) [8] | aptamer binding inhibition [9] | inhibition [10] | response [11] | binding (% of control) [12] | efflux inhibition (fraction of control) [13] | inhibition [14] | differentiation response [15]
CCOc1cc(C)cc2oc(=O)cc(-c3ccccc3)c12 | 99.5% (inactive) | 105% (inactive) | 92% (inactive) | 123% (inactive) | 92.8% (inactive) | 54.7 | 138% (inactive) | -5.84% (inactive) | 88.9% (inactive) | 4% (inactive) | 14.1% (inactive) | 8.03% (inactive) | 102% (inactive) | 0.18 (inactive) | 5% (inactive) | -16.4% (inactive)
CC(=O)O[C@]1(C(C)=O)CC[C@H]2[C@@H]3C=C(Cl)C4=CC(=O)CC[C@]4(C)[C@H]3CC[C@@]21C | 99.3% (inactive) | 89.7% (inactive) | 102% (inactive) | 84.3% (inactive) | 97.2% (inactive) | 48.7 | 201% (inactive) | -20.8% (inactive) | 108% (inactive) | -1% (inactive) | -12.8% (inactive) | -0.6% (inactive) | 105% (inactive) | -0.12 (inactive) | 9% (inactive) | -9.89% (inactive)
Cn1c(=O)oc2cc(S(=O)(=O)N3CCc4ccccc4C3)ccc21 | 101% (inactive) | 98.9% (inactive) | 102% (inactive) | 89.3% (inactive) | 97.8% (inactive) | 58.4 | 165% (inactive) | 15.6% (inactive) | 95.2% (inactive) | 2% (inactive) | 7.43% (inactive) | 2.89% (inactive) | 98.3% (inactive) | -0.05 (inactive) | 10% (inactive) | 9.49% (inactive)
CN(C)CCC(c1ccc(Br)cc1)c1ccccn1 (stereo not given) | 103% (inactive) | 101% (inactive) | 94.9% (inactive) | 97.4% (inactive) | 100% (inactive) | 56.9 | 182% (inactive) | 36.1% (inactive) | 106% (inactive) | 2% (inactive) | -4.8% (inactive) | 2.41% (inactive) | 103% (inactive) | 0.18 (inactive) | 12% (inactive) | -1.82% (inactive)
Cn1c2c(c(=O)[nH]c1=O)C(c1ccc(O)cc1)C1=C(N2)c2ccccc2C1=O (stereo not given) | 99% (inactive) | 97.9% (inactive) | 101% (inactive) | 87.3% (inactive) | 94.6% (inactive) | 62.7 | 228% (inactive) | -3.04% (inactive) | 92.2% (inactive) | -2% (inactive) | 8.12% (inactive) | -0.45% (inactive) | 96.9% (inactive) | -0.01 (inactive) | 9% (inactive) | 11.1% (inactive)
CCOC(=O)C1=C(N)Oc2c(oc(CO)cc2=O)C1c1ccc(F)c(F)c1 (stereo not given) | 99.1% (inactive) | 101% (inactive) | 99.8% (inactive) | 94.3% (inactive) | 97.3% (inactive) | 56.7 | 213% (inactive) | 9.09% (inactive) | 98% (inactive) | 1% (inactive) | 42.8% (inactive) | -11.2% (inactive) | 104% (inactive) | 0.03 (inactive) | 2% (inactive) | -18% (inactive)
COc1ccc(CCNC(=O)C(=O)Nc2ccc3c(c2)OCO3)cc1OC | 104% (inactive) | 104% (inactive) | 107% (inactive) | 101% (inactive) | 101% (inactive) | 65.2 | 220% (inactive) | -4.9% (inactive) | 96.1% (inactive) | 5% (inactive) | -11.2% (inactive) | 6.72% (inactive) | 94.1% (inactive) | -0.16 (inactive) | 10% (inactive) | -1.82% (inactive)
Clc1ccc2c(c1)C(N1CCNCC1)=Nc1ccccc1O2 | 107% (inactive) | 106% (inactive) | 109% (inactive) | 101% (inactive) | 105% (inactive) | 64 | 200% (inactive) | -42.2% (inactive) | 103% (inactive) | -1% (inactive) | 24.4% (inactive) | -1.95% (inactive) | 101% (inactive) | -0.47 (inactive) | 7% (inactive) | -8.27% (inactive)
COCCn1c(/C=C/c2ccccc2)nc2ccccc21 | 96.8% (inactive) | 101% (inactive) | 93% (inactive) | 93.3% (inactive) | 87.9% (inactive) | 59.7 | 149% (inactive) | 1.62% (inactive) | 92.6% (inactive) | 2% (inactive) | 10.5% (inactive) | 0.08% (inactive) | 105% (inactive) | 0.22 (inactive) | 6% (inactive) | -5.05% (inactive)
Cc1ncc([N+](=O)[O-])n1CC(O)CCl (stereo not given) | 101% (inactive) | 103% (inactive) | 102% (inactive) | 104% (inactive) | 100% (inactive) | 59.5 | 193% (inactive) | 7.22% (inactive) | 101% (inactive) | 4% (inactive) | 24.7% (inactive) | -1.86% (inactive) | 105% (inactive) | -0.09 (inactive) | 8% (inactive) | -0.2% (inactive)
